This is a sample that favours compounds with a hit; in the whole collection about 7% have one here.
Integrin act MD: activates integrin-mediated alleviation for muscular dystrophy | alpha7betagal myoblasts, beta-gal FDG fluorescence, 48 h | Potency, µM (titrated, usually from 38.3 µM), without a hit: at the highest dose activation, usual class: activators | hit rate 0.064% among 350,000;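 also: potency is read from the fitted curve at half-maximal effect; 100% = response of the positive control SU9516; nearly all actives have a fitted effect of over 60% in size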
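alpha7betagal+/- myoblasts (passage 13, 250/well) treated 48 h at 37C with compounds at 1:260 dilution of DMSO stock. Lysed, then beta-galactosidase activity read as FDG fluorescence (ex 480/em 540) after 30 min, with pre-read for autofluorescence.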
ATXN2 expr inh: inhibitors of ATXN2 expression | HEK-293 ATXN2-luciferase reporter, luminescence, 24 h | Potency, µM (series often up to 57 µM), for inactives: at the highest dose activity change, negative = inhibition, most hits filed as inhibitors | hit rate 0.72% among 360,000 | AID 1745845; also: potency is read from the fitted curve at half-maximal effect; % is scaled to controls: 0 for no effect and ±100 for the full control effect; nearly all actives have a fitted effect of over 55% in size
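qHTS (up to 57 uM final) was run with 24 h compound exposure of reporter cells at 37 °C. Each well was multiplexed: SteadyGlo luminescence measured ATXN2-luciferase expression after a fluorogenic Gly-Phe-AFC viability readout (25 uM final).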
D3 ag: agonists of human D3 dopamine receptor | max activation, % | hit rate 0.58% among 410,000 | AID 652048 | D3R DiscoveRx beta-arrestin cells, luminescence, 90 min; in the data active = max activation above about 30%; also: 0% is about no effect
Target sequence (P35462 whole entry, looked up): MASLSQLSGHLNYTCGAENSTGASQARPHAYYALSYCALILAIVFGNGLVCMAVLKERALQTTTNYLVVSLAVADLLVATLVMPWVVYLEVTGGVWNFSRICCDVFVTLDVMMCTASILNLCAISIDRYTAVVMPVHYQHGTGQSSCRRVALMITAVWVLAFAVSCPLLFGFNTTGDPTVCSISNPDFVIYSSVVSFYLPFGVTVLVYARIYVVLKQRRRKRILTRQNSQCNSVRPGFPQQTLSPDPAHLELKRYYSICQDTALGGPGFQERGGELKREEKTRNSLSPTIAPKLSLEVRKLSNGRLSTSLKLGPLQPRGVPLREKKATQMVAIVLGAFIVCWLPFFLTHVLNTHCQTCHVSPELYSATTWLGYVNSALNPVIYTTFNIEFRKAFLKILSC
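Cells at 1500/well, incubated overnight, then treated with pinned compounds (dopamine as control) for 90 min at 37 degrees C. DiscoveRx reagent added for 30 - 60 minutes at room temperature; luminescence read.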
S2 tox: cell viability loss in ATXN counter-screen | S2 cells (HEK-293 line with an ATXN2-luciferase reporter) viability, CellTiter-Fluor protease fluorescence, 24 h | Potency, µM (series often up to 56.7 µM), actives largely listed as cytotoxic | hit rate 0.49% among 400,000; also: potency is read from the fitted curve at half-maximal effect; nearly all actives have a fitted effect of over 40% in size
D3 antag: D3 dopamine receptor (human) antagonism; hit rate 2.5% among 360,000; P35462; D3R cells, DiscoveRx beta-arrestin luminescence, antagonist mode; stronger effect = lower value; max response, negative = inhibition, %; in the data active = max response below about -50%; inconclusive = no clear call, values can overlap the other calls; also: % is scaled to controls: 0 for no effect and ±100 for the full control effect
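Cells expressing the human receptor were seeded at 1500 cells/well, incubated overnight at 37 degrees C in 5% CO2, then exposed to library compounds with dopamine controls for 90 minutes at 37 degrees C before luminescent detection.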
IL-1B inflam inh: inflammasome signaling inhibition, IL-1 beta readout | THP-1 LPS/ATP IL-1B secretion, AlphaLISA, 16 h; stronger effect = lower value | activity change, % at 57.5 µM | AID 743279 | hit rate 4.7% among 360,000; in the data active = activity change below about -50%; inconclusive = mostly about -30% to -49%; also: % is scaled to controls: 0 for no effect and ±100 for the full control effect
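Secreted IL-1B measured by AlphaLISA bead assay after 16 h compound exposure of THP-1 cells; compounds (final up to 57.5 uM) added 1 h before LPS (250 ng/mL) and ATP (1.25 mM) stimulation; lower signal means less secretion.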
An asterisk follows results filed as active; i = inactive; u = inconclusive; x = no result shown; ! = a repeat was not active; [ ] = remark or other dose. Unless noted, calls follow the shape of the dose curve; as a rule, active = well fitted curve in the direction sought with a large enough effect; inconclusive = small, poorly fitted or top-dose-only effect, or another doubt; inactive = no such curve, though single readings can be large; an effect the other way counts as inactive or inconclusive.

SMILES	Integrin act MD	ATXN2 expr inh	D3 ag	S2 tox	D3 antag	IL-1B inflam inh
COc1ccc(C(=O)/C=C/C(=O)N(Cc2ccccc2)C(C(=O)NC2CCCCC2)c2ccncc2)c(O)c1 (stereo not given)	-38%	-21%	-8	u	6	-21
COc1ccc(-c2cnc3c(NC(C)=O)cc(-c4cccc(C(=O)NCCO)c4)cn23)cc1OC	x	-8%	2	i	11	-55*
Cc1ccccc1OCC(=O)NN1CCN(C)CC1	11%	-7%	4	i	-10	0
O=C(CCN1CCN(c2ccccc2F)CC1)c1ccc(Br)cc1	-6%	4%	-16	i	u	-2
C=C[C@@H]1c2ccccc2N(S(=O)(=O)c2ccc(C)cc2)[C@H](c2ccc(C(F)(F)F)cc2)C1(C#N)C#N	-15%	-4%	7	i	11	13
COc1ccc(CC(=O)NCc2nc3cccnc3n2Cc2ccccc2)cc1	x	x	13	x	x	x
Cc1nn(CCC(=O)NNC(=S)NCC(C)C)c(C)c1Br	-8%	-9%	-53	i	-104*	12
COc1ccc2c(Sc3ccc(Cl)cc3)c(C(=O)NCCCN3CCCCC3)[nH]c2c1	x	25µM*	-18	x	x	x
Cn1cnnc1SCC(=O)NNC(=O)COc1ccc(Cl)cc1	-6%	-6%	2	i	0	-4
COc1ccc(C(=O)CCN2CCN(c3ccccc3F)CC2)cc1	-50%	-2%	-10	i	-99*	0
CCn1c(=O)c(C(=O)NNS(=O)(=O)c2ccc(Br)cc2)c(O)c2ccccc21	u	-17%[11.3 µM]	-1	i	-25	0
CCN(C(=O)c1cc2cc3ccc(C)cc3nc2o1)c1ccc(OC)cc1	u	28%	-2	i	22	-52*
O=C(c1ccc2c(c1)OCO2)C1CCCN(Cc2ccc3cccc(F)c3n2)C1 (stereo not given)	2%	x	-14	i	-12	-28
CC(C(=O)NNS(=O)(=O)c1cccc(C(F)(F)F)c1)n1nnc(N2CCOCC2)n1 (stereo not given)	5%	22%	1	i	3	40
O=C(C[C@H]1C/C=C\C[C@H](Cc2ccc(F)cc2)C(=O)O[C@@H](c2ccccc2)CNC1=O)N[C@H](CO)Cc1ccccc1	-15%	-17%	43*	i	20	-8
Cc1cc(C)c(C#N)c(SCCN2CCOCC2)n1	5%	-5%	2	u	9	-11
CC(=O)c1c(C)nc2ccccn12	-10%	0%	4	i	8	-5
COC(=O)c1c(-c2cccs2)csc1NC(=O)c1cccnc1	-13%	39%	22	i	74	-65*
COC(=O)c1ccc(COc2ncnc3c(Cl)cc(Cl)cc23)o1	-2%	-32%	-5	i	4	13
Cc1ccccc1NC(=O)C(=Cc1ccc(C(=O)O)cc1)C(=O)Nc1ccccc1C	-23%	11µM*	-10	u	8	-106*
COC(=O)C[C@H]1C=C[C@@H](NC(=O)NC2CCCCC2)[C@@H](CO)O1	x	x	5	x	7	11
Cn1ccc2c(N3c4ccccc4CCc4ccccc43)cc3c(c21)C1CCC3O1 (stereo not given)	x	-17%	6	i	-10	19
COc1ccc(C(=O)N/N=C/C(Br)=C/c2ccccc2)cc1	-50%	3%	-13	i	-13	-58*
CCOC(=O)c1c(CSc2ccc(CC)cc2)oc2ccc(O)c(CN(C)C)c12	-64%	16µM*	-8	x	-64*	-101*
COc1ccc2c(c1)-c1c(ssc1=S)C(C)(C)N2	u	7%	-6	u	u	-77*
O=C(Oc1c(Cl)cc(Cl)c2cccnc12)c1cccc([N+](=O)[O-])c1	-18%	20µM*	-29	i	-94*	46
COc1ccc(C(CNC(=O)c2cccc(S(=O)(=O)Nc3ccc(F)cc3)c2)N2CCCCC2)cc1 (stereo not given)	0%	-11%	-24	i	-72*	-1
Nc1nc2c(ncn2COC(CO)CO)c(=O)[nH]1	x	24µM*!	17	i	9	3
O=C(/C=C/c1ccc(F)cc1)Nc1cccc(S(=O)(=O)N2CCOCC2)c1	-42%	20%	1	u	0	-58*
N#Cc1ccc(-c2ccc(OCC(O)CN3CCOCC3)cc2)cc1 (stereo not given)	10%	18%	1	i	2	1

From PubChem BioAssay
